# In the supplement of paper PMC8728848:
# The entries come from a sample that favours the strongest signals as a whole.
# How the values were obtained:
# Experiment in all cases: glycan array binding signal (z-score within array); higher = stronger binding
# Settings in all cases: glycan notation: IUPAC condensed, linker removed
# [1] = target: Fuc(a1-2)Gal(b1-4)GlcNAc
# How it was run: (§1)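 Columns mapping to the same glycan were averaged after glycan names were converted to IUPAC-condensed notation. The data come from 3228 arrays in the Consortium for Functional Glycomics database, limited to those with an available protein sequence. Binding is reported as a within-array Z-score averaged across arrays of one protein sequence and across linkers.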
# [2] = target: Fuc(a1-2)Gal(b1-4)GlcNAc(b1-3)Gal(b1-4)GlcNAc(b1-3)Gal(b1-4)GlcNAc
# How it was run: as §1
# [3] = target: Fuc(a1-2)[Gal(a1-3)]Gal
# How it was run: as §1
# [4] = target: Gal(a1-3)Gal(b1-4)GlcNAc
# How it was run: as §1
# [5] = target: Gal(a1-3)[Gal(a1-4)]Gal(b1-4)GlcNAc
# How it was run: as §1
# [6] = target: Gal(b1-4)GlcNAc(b1-6)GalNAc
# How it was run: as §1
# [7] = target: Gal3S(b1-4)Glc
# How it was run: as §1
# [8] = target: Gal4S(b1-4)GlcNAc
# How it was run: as §1
# [9] = target: Gal6S(b1-4)Glc
# How it was run: as §1
# [10] = target: GlcNAc(b1-3)[GlcNAc(b1-6)]GlcNAc(b1-4)GlcNAc
# How it was run: as §1
# [11] = target: Man(a1-2)Man(a1-2)Man(a1-6)[Man(a1-3)]Man
# How it was run: as §1
# [12] = target: Neu5Ac(a2-3)Gal(b1-4)GlcNAc(b1-3)Gal(b1-4)GlcNAc(b1-3)Gal(b1-4)GlcNAc
# How it was run: as §1
# [13] = target: Neu5Ac(a2-3)Gal(b1-4)[Fuc(a1-3)]GlcNAc
# How it was run: as §1
# [14] = target: Fuc(a1-2)Gal6S(b1-4)GlcNAc
# How it was run: as §1
# [15] = target: Fuc(a1-3)[Gal3S(b1-4)]Glc
# How it was run: as §1
# [16] = target: Gal(a1-3)Gal(b1-3)Glc
# How it was run: as §1
# [17] = target: Gal(a1-4)GlcNAc
# How it was run: as §1
# [18] = target: Gal(a1-6)Glc
# How it was run: as §1
# [19] = target: Gal(b1-3)Gal
# How it was run: as §1
# [20] = target: Gal(b1-3)GalNAc(b1-3)Gal(b1-4)GlcNAc
# How it was run: as §1
# [21] = target: Gal(b1-4)GlcNAc(b1-2)Man(a1-3)[Gal(b1-4)GlcNAc(b1-2)Man(a1-6)]Man(b1-4)GlcNAc(b1-4)GlcNAc
# How it was run: as §1
# [22] = target: Gal3S(b1-4)Glc6S
# How it was run: as §1
# [23] = target: Gal3S(b1-4)GlcNAc
# How it was run: as §1
# [24] = target: Gal3S(b1-4)GlcNAc6S
# How it was run: as §1
# [25] = target: Gal3S6S(b1-4)GlcNAc6S
# How it was run: as §1
# [26] = target: Gal6S(b1-4)Glc6S
# How it was run: as §1
# [27] = target: GalNAc(b1-3)Gal(a1-4)Gal(b1-4)GlcNAc
# How it was run: as §1
# [28] = target: Glc(b1-4)Glc
# How it was run: as §1
# [29] = target: GlcNAc(b1-4)GlcNAc(b1-4)GlcNAc(b1-4)GlcNAc(b1-4)GlcNAc(b1-4)GlcNAc
# How it was run: as §1
# [30] = target: Man(a1-3)[Man(a1-6)]Man(b1-4)GlcNAc(b1-4)GlcNAc
# How it was run: as §1
# [31] = target: Man(b1-4)GlcNAc
# How it was run: as §1
# [32] = target: Neu5Ac(a2-3)Gal(b1-3)GalNAc
# How it was run: as §1
# [33] = target: Neu5Ac(a2-3)Gal(b1-4)GlcNAc(b1-3)Gal(b1-4)GlcNAc
# How it was run: as §1
# [34] = target: Neu5Ac(a2-3)Gal(b1-4)GlcNAc(b1-6)[Gal(b1-3)]GalNAc
# How it was run: as §1
# [35] = target: Neu5Ac(a2-3)Gal(b1-4)GlcNAc6S
# How it was run: as §1
# [36] = target: Neu5Ac(a2-3)Gal(b1-4)[Fuc(a1-3)]GlcNAc(b1-3)Gal
# How it was run: as §1
# [37] = target: Neu5Ac(a2-8)Neu5Ac(a2-3)Gal(b1-4)Glc
# How it was run: as §1
# [38] = target: Neu5Ac(a2-8)Neu5Ac(a2-3)[GalNAc(b1-4)]Gal(b1-4)Glc
# How it was run: as §1
# [39] = target: Neu5Gc(a2-3)Gal(b1-3)GlcNAc
# How it was run: as §1
# [40] = target: Neu5Ac(a2-6)Gal(b1-4)GlcNAc
# How it was run: as §1
# [41] = target: Neu5Ac(a2-6)Gal(b1-4)GlcNAc(b1-2)Man(a1-3)[Man(a1-6)]Man(b1-4)GlcNAc(b1-4)GlcNAc
# How it was run: as §1
# [42] = target: Neu5Ac(a2-6)Gal(b1-4)GlcNAc(b1-3)Gal(b1-4)GlcNAc
# How it was run: as §1
# [43] = target: Neu5Gc(a2-3)Gal(b1-3)[Fuc(a1-4)]GlcNAc
# How it was run: as §1
binder,measurement,setting,value
"RegIIIalpha (Mus musculus), O09037 (protein) MLPHLVLNSISWMLLSCLLFVFQVQGEDFQKEVPSPRTSCPMGYKAYRSHCYALVMTPKSWFQADLVCQKRPSGHLVSILSGGEASFVSSLVNGRVDNYQDIWIGLHDPTMGQQPNGGGWEWSNSDVLNYLNWDGDPSSTVNRGHCGSLTASSGFLKWGDYYCDGTLPFVCKFKQ",glycan array binding signal (z-score),[1],-0.094
same,glycan array binding signal (z-score),[2],0.048
same,glycan array binding signal (z-score),[3],-0.098
same,glycan array binding signal (z-score),[4],-0.089
same,glycan array binding signal (z-score),[5],0.002
same,glycan array binding signal (z-score),[6],-0.096
same,glycan array binding signal (z-score),[7],-0.096
same,glycan array binding signal (z-score),[8],0.116
same,glycan array binding signal (z-score),[9],-0.072
same,glycan array binding signal (z-score),[10],-0.081
same,glycan array binding signal (z-score),[11],-0.092
same,glycan array binding signal (z-score),[12],0.002
same,glycan array binding signal (z-score),[13],-0.054
"FBG4 (Homo sapiens), Q96EF6 (protein) MGARLSRRRLPADPSLALDALPPELLVQVLSHVPPRSLVTRCRPVCRAWRDIVDGPTVWLLQLARDRSAEGRALYAVAQRCLPSNEDKEEFPLCALARYCLRAPFGRNLIFNSCGEQGFRGWEVEHGGNGWAIEKNLTPVPGAPSQTCFVTSFEWCSKRQLVDLVMEGVWQELLDSAQIEICVADWWGARENCGCVYQLRVRLLDVYEKEVVKFSASPDPVLQWTERGCRQVSHVFTNFGKGIRYVSFEQYGRDVSSWVGHYGALVTHSSVRVRIRLS",glycan array binding signal (z-score),[1],-0.263
same,glycan array binding signal (z-score),[14],-0.475
same,glycan array binding signal (z-score),[15],-0.408
same,glycan array binding signal (z-score),[16],-0.259
same,glycan array binding signal (z-score),[17],-0.495
same,glycan array binding signal (z-score),[18],1.59
same,glycan array binding signal (z-score),[19],-0.536
same,glycan array binding signal (z-score),[20],-0.307
same,glycan array binding signal (z-score),[21],0.176
same,glycan array binding signal (z-score),[22],2.36
same,glycan array binding signal (z-score),[23],0.201
same,glycan array binding signal (z-score),[24],2.01
same,glycan array binding signal (z-score),[25],6.42
same,glycan array binding signal (z-score),[26],3.24
same,glycan array binding signal (z-score),[27],-0.171
same,glycan array binding signal (z-score),[28],0.332
same,glycan array binding signal (z-score),[29],1.31
same,glycan array binding signal (z-score),[30],0.275
same,glycan array binding signal (z-score),[31],-0.448
same,glycan array binding signal (z-score),[32],-0.559
same,glycan array binding signal (z-score),[33],-0.49
same,glycan array binding signal (z-score),[34],-0.301
same,glycan array binding signal (z-score),[35],0.103
same,glycan array binding signal (z-score),[36],-0.522
same,glycan array binding signal (z-score),[37],-0.41
same,glycan array binding signal (z-score),[38],-0.266
same,glycan array binding signal (z-score),[39],-0.432
"Tachylectin-2 (Tachypleus tridentatus), TAL2_TACTR (protein) VGGESMLRGVYQDKFYQGTYPQNKNDNWLARATLIGKGGWSNFKFLFLSPGGELYGVLNDKIYKGTPPTHDNDNWMGRAKKIGNGGWNQFQFLFFDPNGYLYAVSKDKLYKASPPQSDTDNWIARATEIGSGGWSGFKFLFFHPNGYLYAVHGQQFYKALPPVSNQDNWLARATKIGQGGWDTFKFLFFSSVGTLFGVQGGKFYEDYPPSYAHDNWLARAKLIGNGGWDDFRFLFF",glycan array binding signal (z-score),[35],-0.232
same,glycan array binding signal (z-score),[40],-0.176
same,glycan array binding signal (z-score),[41],-0.295
same,glycan array binding signal (z-score),[42],-0.249
same,glycan array binding signal (z-score),[43],-0.316
